# Test results published in PubChem BioAssay AID651828 (ICCB-Longwood Screening Facility, Harvard Medical School, 2012).
# Hit rate of the full screen: of about 20,000 compounds, about 25 (0.1%) were called active. The entries come from a sample that favours actives as a whole. Values without a mark were called inactive. Cut-off read from the data, not from the text of the source: active = % bound below about 75%; inactive = the rest.
# Target: Nucleoprotein (Rift valley fever virus (strain ZH-548 M12)) (UniProt P21700)
# Sequence (P21700 whole entry, looked up): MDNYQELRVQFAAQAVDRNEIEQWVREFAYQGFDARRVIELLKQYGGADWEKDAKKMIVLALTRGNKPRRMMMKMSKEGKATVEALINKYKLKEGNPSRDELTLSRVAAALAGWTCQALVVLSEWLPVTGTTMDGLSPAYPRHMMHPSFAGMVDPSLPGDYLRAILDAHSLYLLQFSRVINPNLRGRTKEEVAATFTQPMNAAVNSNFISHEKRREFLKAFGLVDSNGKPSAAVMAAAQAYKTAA
# Assay: inhibitors of RVFV nucleoprotein–RNA binding, primary screen, biochemical, fluorescence polarization (AID 651828)
# Conditions: RVFV N-RNA binding, stronger effect = lower value, concentration not given here
row,SMILES,% bound
1,CC[C@H](CO)Nc1nc(NCc2ccccc2O)c2ncn(C(C)C)c2n1,98.6%
2,CC(C)CC(=O)Nc1ccncc1,86%
3,CC(C)=N/N=C1/NC(=O)C(CC(=O)Nc2cccc3ccccc23)S1 (configuration not stated),96.1%
4,COc1ccc(CCNC(=O)Nc2ccccc2C)cc1OC,91.4%
5,COc1cc(CN2CCN3CCCC3C2C2CCCCC2)cc(OC)c1 (configuration not stated),107%
6,S=C(c1ccccn1)N1CCN(C(=S)c2ccccn2)CC1,96.1%
7,COc1ccc(C2CC(=O)c3cnc(NCCN4CCOCC4)nc3C2)cc1 (configuration not stated),89.7%
8,O=C(Nc1ccc2c(c1)OCC1CCCN21)C1=Cc2ccccc2OC1 (configuration not stated),96.2%
9,O=C1CC2(CCCC2)C(=O)N1c1ccc(S(=O)(=O)NCc2ccco2)cc1Cl,94.5%
10,CCOC(=O)N1CCN(C(=S)Nc2ccc(Oc3ccccc3)cc2)CC1,92.1%
11,Cn1c(=O)n(Cc2ccco2)c(=N)c2c3c(sc21)CCCC3,106%
12,NC(=O)c1cccc(NC(=O)C(F)(F)F)c1,108%
13,Cc1ccc2oc(C(=O)N(C)c3ccccc3)c(C)c2c1,97.6%
14,COc1cc(/C=C2/C(=N)N3N=C(c4ccccc4C)SC3=NC2=O)ccc1OC(=O)c1ccco1,91.3%
15,COCC(=O)N1CCN(c2ccccn2)CC1,87.2%
16,Nn1c(Cc2ccccc2)nnc1SCC(=O)Nc1ccccc1F,91.9%
17,N#CCCSc1nccn1Cc1ccccc1,106%
18,O=C(O)c1cc(N=Cc2ccccc2)ccc1O,108%
19,c1ccc2c(c1)OC1OC2Oc2ccccc21,98.8%
20,FC(F)(F)COc1ccc(-c2n[nH]c(=S)o2)cn1,92.8%
21,O=C(c1cccc(N2C(=O)c3ccccc3C2=O)c1)N1CCOCC1,95%
22,CCCCOc1ccc(C(C)(C#N)CC#N)cc1 (configuration not stated),102%

row,SMILES,% bound
1,CC(C)NS(=O)(=O)c1ccc(NC(=O)C2CCCCC2)cc1,98%
2,CC(=O)Oc1ccc(S(=NS(=O)(=O)c2ccccc2)c2ccc(OC(C)=O)cc2)cc1,94.2%
3,O=S(=O)(NNc1ncnc2sccc12)c1ccc(Cl)cc1,97.8%
4,CNS(=O)(=O)c1ccc(NC(=O)C2CC3C=CC2C3)cc1 (configuration not stated),99.1%
5,CC(Sc1nnc(-c2c[nH]c3ccccc23)n1C)c1ccccc1 (configuration not stated),96.8%
6,CCCCN=Cc1c(O)n(-c2ccc(Cl)cc2)c(=O)[nH]c1=O,85.2%
7,Cc1cc(Oc2cc(C#N)c(C#N)cc2N2CCOCC2)cc(C)c1Cl,95.2%
8,COc1ccc(C(=O)NCCc2cc3c(OC)ccc(OC)c3[nH]c2=O)cc1,97.1%
9,CC(Cn1cnc2ccccc21)C(=O)N/N=C/c1ccccc1 (configuration not stated),98.5%
10,CSc1n[nH]c(N)c1-c1ccccn1,93.7%
11,O=S(=O)(c1ccccc1)c1ccc(I)cc1,96.7%
12,COc1ccc(C(C)=CC(=O)C(C)(C)C)cc1,96.7%
13,CC1CCN(CC(=O)Nc2nccs2)CC1,91.9%
14,Cc1onc(-c2ccccc2Cl)c1C(=O)N(Cc1nc(-c2ccccc2)no1)C(C)C,89%
15,CCOC(=O)N1CCN(C(=O)CN(c2ccccc2)S(=O)(=O)c2ccc(F)cc2)CC1,93.7%
16,Cc1ccc2occ(CN3CCSCC3)c(=O)c2c1,100%
17,OC1CCN(Cc2ccc[nH]2)CC1,95%
18,CCOC(=O)c1ccc(CC(=O)c2cc(CC)c(O)cc2O)o1,105%
19,C/C(=N\N1CCN(C)CC1)C1=C(O)c2ccccc2C1=O,97.6%
20,NS(=O)(=O)c1ccc(NS(=O)(=O)/C=C/c2ccccc2)cc1,80.7%
21,CCSc1nc(=O)[nH]c2c1CCC2,92.2%
22,CCOC(=O)Nc1sccc1C(N)=O,96.8%

row,SMILES,% bound
1,CCC1CCC(N(CC)CCN(C)C)CC1 (configuration not stated),112%
2,O=C(Nc1c[nH]c2ccccc12)NC1CCCC1,94.2%
3,COC(=O)C12CCC(C)(C(=O)O1)C2(C)C (configuration not stated),90.1%
4,CN(C)c1ccc(C=NCC(O)CN=Cc2ccc(N(C)C)cc2)cc1 (configuration not stated),97.1%
5,Cc1cc(C)c2c(N)c(-c3n[nH]c(=S)n3C)sc2n1,98.2%
6,Cc1nnsc1C(=O)Nc1ccc(C(N)=O)cc1,96.7%
7,O=S(=O)(c1ccccc1)N1CCn2cccc2C1c1ccccc1 (configuration not stated),99.1%
8,COc1ccc(N2CCN(C(C)=C3C(=O)c4ccccc4C3=O)CC2)cc1,96.4%
9,Nc1nonc1C(=NCc1ccccc1)NO,96.3%
10,Nc1nc2nc(-c3ccccc3)cc(-c3ccccc3)n2n1,92%
11,O=c1[nH]c(=S)[nH]c(O)c1C=NC12CC3CC(CC(C3)C1)C2,91.6%
12,CC(=O)Nn1nc2c(n1)C(=NNC(=O)c1ccccc1)c1nn(NC(C)=O)nc1C2=NNC(=O)c1ccccc1,98.5%
13,CCSc1nc2ccccc2c(=O)n1C,96.2%
14,Cn1c(=O)c2cc3c(=O)n(C)c(=O)c3cc2c1=O,101%
15,Cc1cccc(N2CCN(C(=O)N(C)C)CC2)c1C,77.7%
16,CNC(=O)O/N=C/c1nn(C)cc1Br,94.8%
17,Cc1cc(NN)nc(-c2ccccc2O)n1,91.2%
18,Cc1nc(SCC#N)c2c3c(sc2n1)CCCC3,103%
19,CCCNC(=O)c1c(N)n(-c2ccccc2)c2nc3ccccc3nc12,95.9%
20,O=C(CN1CCSCC1)N/N=C/c1ccc(Br)cc1,101%
21,CS(=O)(=O)Cc1ccccc1,97.7%
22,O=C(O)CN1C(=O)/C(=C2/OC(=O)c3ccccc32)SC1=S,95.4%

row,SMILES,% bound
1,CCC(C)NC(=S)NC1CCCCC1 (configuration not stated),112%
2,COc1ccc(Cl)cc1NC(=S)N1CCCCC1CO (configuration not stated),94.6%
3,O=C(CC(F)(F)F)Nc1ccccn1,94%
4,CS(=O)(=O)NCC(c1cccs1)N1CCc2ccccc21 (configuration not stated),95.9%
5,O=S(=O)(NCCN1CCOCC1)c1ccc(I)cc1,94.4%
6,Cc1ccc(NC(=O)Nc2c(C)noc2-c2ccc(C(F)(F)F)cc2)cc1,97.4%
7,CS(=O)(=O)N1CCN(C(=O)CSc2ccccc2)CC1,80.6%
8,O=C(c1cccs1)c1coc2c1cc(O)c1ccccc12,94.6%
9,Cc1nc2sc(C(c3ccccc3Cl)N(C)Cc3ccccc3)c(O)n2n1 (configuration not stated),108%
10,CCCC(=O)N1CCN(c2ccc(NC(=O)c3cccc(C)c3OC)cc2Cl)CC1,92.1%
11,O=C(CC(C(=O)O)n1cccn1)c1ccc(Br)cc1 (configuration not stated),98.3%
12,Cc1cc(Cl)ccc1NNC(=O)c1snnc1C,109%
13,CS(=O)(=O)NCCS(=O)(=O)N1CCN(c2ccccc2)CC1,97.1%
14,CCCNC1=C(c2ccc(OC)cc2)C(=O)c2ccccc21,95.2%
15,CC(C)CN1C(=O)C=CC1=O,86.4%
16,CCc1c(O)nc(SCc2ccccc2)n(C2CCCCC2)c1=O,92.2%
17,CCC(=O)Nc1ccc(C(=O)n2nnc3ccccc32)cc1,94.2%
18,Cc1[nH]cc(Br)c(=O)c1OCC(=O)O,95.2%
19,Cc1ccc(S(=O)(=O)NCc2csc(C)n2)c(C)c1,105%
20,Nc1cc(-c2ccccc2)[nH]n1,94.5%
21,O=C(c1ccc(Br)o1)n1cnc2ccccc21,104%
22,CN(C)C(C#N)c1cn(C)c2ccccc12 (configuration not stated),94.2%

row,SMILES,% bound
1,CCc1ccc(NC(=O)C(CC)CC)cc1,97.6%
2,C/C(=N\NC1=NCCCCC1)c1ccccc1,95.3%
3,CCN(CC)CCN1C(=O)C(O)=C(C(=O)/C=C/c2ccco2)C1c1ccc(OC)cc1 (configuration not stated),97.9%
4,Cc1c(C(=O)NCCN2CCOCC2)sc2nc(-c3ccc(F)cc3)cn12,97%
5,COC(=O)COc1cccc(NC(=O)Cc2cccs2)c1,98.5%
6,COC(=O)c1ccc(COc2ccc3c(oc(=O)c4cc(OC)ccc43)c2C)o1,87.4%
7,CC1=Nc2c(ccc3cccnc23)C1(C)C,45.3% (active)
8,C=CCc1ccc(OCC(=O)ONN)c(OC)c1,104%
9,Cc1cc(=O)[nH]c(Nc2ccc(O)cc2)n1,96.9%
10,O=S1(=O)CC(S(=O)(=O)c2ccccc2)c2ccccc21 (configuration not stated),92.2%
11,CCOc1ccc(NC(=O)CSc2nc(=O)n(CCCN3CCOCC3)c3c2CCCC3)cc1,105%
12,COc1ccc(N=Nc2c(-c3ccc(OC)cc3)[nH]oc2=O)cc1,75.1%
13,Cc1cc(C)cc(C(=O)NC(=S)Nc2ccc3[nH]c(=O)[nH]c3c2)c1,98.5%
14,Cc1ccccc1C(=O)Nc1cccc(N(C)C)c1,99.1%
15,COCn1c(=O)[nH]c2ccccc21,91.1%
16,CC(C)n1c(-c2ccncc2)n[nH]c1=S,98.6%
17,CS(=O)(=O)c1ccccc1C(=O)Nc1ccc2sccc2c1,96%
18,Cc1ccc(-c2nn3c(C)nnc3c3ccccc23)cc1S(=O)(=O)N1CCCC1,93.1%
19,O=c1[nH]c(O)c(C=Nc2ccccc2)c(=O)[nH]1,101%
